These results are taken from the supplement of paper PMC3334620.

The full ranking holds about 33,000 sequences; the median of “E-score (-0.5 to 0.5)” is about -0.035, and the highest 2% start at about 0.35. For the sample, the highest values were picked, then their nearest neighbours and some sequences at random.

The experiment concerns the target T1, Pdr3 (UniProt P33200).
T1 sequence: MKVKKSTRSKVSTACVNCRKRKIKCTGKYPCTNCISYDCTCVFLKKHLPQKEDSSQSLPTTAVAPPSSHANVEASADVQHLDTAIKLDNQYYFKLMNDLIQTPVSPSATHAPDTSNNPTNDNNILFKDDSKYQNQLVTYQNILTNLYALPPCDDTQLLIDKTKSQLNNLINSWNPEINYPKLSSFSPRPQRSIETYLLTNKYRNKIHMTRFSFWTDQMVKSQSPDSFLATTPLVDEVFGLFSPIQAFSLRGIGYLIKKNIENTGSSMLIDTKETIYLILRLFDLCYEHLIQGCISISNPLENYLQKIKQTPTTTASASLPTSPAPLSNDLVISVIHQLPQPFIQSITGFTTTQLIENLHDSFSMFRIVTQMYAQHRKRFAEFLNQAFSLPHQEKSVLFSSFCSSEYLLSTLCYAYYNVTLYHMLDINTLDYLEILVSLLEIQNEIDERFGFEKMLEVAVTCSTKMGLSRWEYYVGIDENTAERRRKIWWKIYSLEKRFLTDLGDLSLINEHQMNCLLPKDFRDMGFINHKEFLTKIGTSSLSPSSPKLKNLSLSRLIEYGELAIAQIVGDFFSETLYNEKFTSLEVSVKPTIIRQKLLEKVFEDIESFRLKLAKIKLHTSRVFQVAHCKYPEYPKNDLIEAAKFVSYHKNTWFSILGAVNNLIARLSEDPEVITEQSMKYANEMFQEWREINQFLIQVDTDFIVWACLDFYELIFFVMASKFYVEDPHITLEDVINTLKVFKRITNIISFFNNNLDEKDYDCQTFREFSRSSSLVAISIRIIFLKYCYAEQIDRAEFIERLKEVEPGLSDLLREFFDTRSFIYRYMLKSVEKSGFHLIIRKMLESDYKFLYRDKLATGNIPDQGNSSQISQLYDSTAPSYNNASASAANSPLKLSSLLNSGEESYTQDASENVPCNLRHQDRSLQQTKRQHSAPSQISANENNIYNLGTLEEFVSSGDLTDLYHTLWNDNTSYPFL
Put plainly: PBM E-score (8-mer binding enrichment) (E-score (-0.5 to 0.5)); higher = stronger / more preferred TF binding. The settings on record: protein concentration: 200 nM; construct: GST-full length. The procedure, abridged:
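Detection of bound protein used fluorescent anti-GST, with scans normalised by masliner. The proteins were GST-tagged yeast transcription factors applied at about 100-200 nM to universal all-10-mer Agilent arrays made double-stranded by primer extension. Each ungapped eight-base word, pooled with its reverse complement, was scored with an E-score from the Universal PBM Analysis Suite.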
AAAGGGAT: the “PBM E-score” value is -0.154. The figure for GCCGGCAC is 0.392; for CCATCCCG it is 0.31; for AACACGGA it is 0.374.

For AAGCCGCC, the “PBM E-score” value is 0.0806. On to AGGATGCA, for which the “PBM E-score” value was -0.117. As to CCCGGACG, the “PBM E-score” value is 0.223. Take AGCGGATG: the “PBM E-score” value was 0.191. TACGGCCA: the “PBM E-score” value was found to be -0.0624. Take TCCGGGCA: the “PBM E-score” value was 0.346. The result for CGCACGGA reads 0.413; that for TCTGGCAA, 0.0125; that for CTCCGTGC, 0.263. The figure for AATATTTG is 0.0496; for GCCGGCGC it is 0.372; for CACCGGAG it is 0.253. The result for TACGGCAA reads -0.034; that for AAGCCGGT, 0.199; that for AACACGGG, 0.116. On to AATTTCCC, for which the “PBM E-score” value turned out to be 0.0432. The figure for AAACCAGG is -0.0534. As for TTACCGAA, the “PBM E-score” value was 0.105. The figure for ACGGGTCG is 0.227; for TCGGACGA it is 0.233. As to ATCCGCCC, the “PBM E-score” value was 0.251.

Take CGGAAAAC: the “PBM E-score” value is 0.375. The result for AGTGCCTC reads -0.229; that for CATCCCCG, 0.354; that for GATCGGGC, 0.142. The figure for TAGCGGAA is 0.357. The figure for CCCGTGGC is 0.233. Take TGACGAAA: the “PBM E-score” value was -0.112. For CGGGACCA, the “PBM E-score” value amounted to 0.264. Regarding GCCATTAC, the “PBM E-score” value was 0.137. In the case of CGGAAGCA, the “PBM E-score” value is 0.428. The figure for AATCCCGA is 0.358; for AGCCTCGG it is 0.156.

For the sequence ACGGGAAA, the “PBM E-score” value is 0.277. The result for GCGGATGA reads 0.303; that for CTCTCTGC, -0.0361.

AAAGTCTC: the “PBM E-score” value is -0.186. The figure for ATTTCCCG is 0.369; for AGCGGGTA it is 0.0103. The result for GTGGCCGA reads 0.107; that for AAGCGAAA, -0.0467; that for AGGAAACA, -0.0166. As for CCGCCCGG, the “PBM E-score” value came to 0.407.

As for AACGGATC, the “PBM E-score” value worked out at 0.367. The figure for TGCCGGCA is 0.385; for ACCTAAAG it is -0.12.

In the case of CGCGGTAC, the “PBM E-score” value is 0.367.

In the case of GAGTAGCC, the “PBM E-score” value was -0.153. Take TATTCTAA: the “PBM E-score” value was found to be 0.0298. Regarding CCTCTAGC, the “PBM E-score” value was found to be -0.247. With GATTTAAA, the “PBM E-score” value was -0.159. Take GATCCGGA: the “PBM E-score” value amounted to 0.437. The figure for TATTCCAA is -0.091; for GCCGGACA it is 0.315; for CGATTGCG it is 0.202. ACGGTAGT: the “PBM E-score” value was -0.00668. For the sequence TATCTTAA, the “PBM E-score” value was -0.0962. In the case of TGGAGTAA, the “PBM E-score” value was -0.0368. For ATCATTGA, the “PBM E-score” value came out at -0.0198.

CCGGACCC: the “PBM E-score” value amounted to 0.379. Turning to TATCGGCA, the “PBM E-score” value came to 0.101. In the case of GCTCGGTA, the “PBM E-score” value turned out to be 0.123. The figure for CCAGTGCC is -0.1; for CCGGCGCC it is 0.37; for GGGAATCA it is 0.0382.

For TCACGGCA, the “PBM E-score” value was 0.193. The result for CTTCCGAA reads 0.385.

On to GCGTAGTA, for which the “PBM E-score” value is -0.095. As for ACCCTCCC, the “PBM E-score” value is 0.299. The figure for CAGTCTCG is -0.203. On to ACCCGGCA, for which the “PBM E-score” value came out at 0.256. With ACTCCGTC, the “PBM E-score” value is 0.206.

Turning to ATCTGGTC, the “PBM E-score” value is -0.051. CTACTCCA: the “PBM E-score” value came to -0.162.

ATGGTCCC: the “PBM E-score” value is -0.0703. For the sequence AGGAGCGA, the “PBM E-score” value is -0.199.

In the case of CAGCCGAA, the “PBM E-score” value is 0.0741. In the case of AACAGGGT, the “PBM E-score” value is -0.0562. Regarding CGCTTTGC, the “PBM E-score” value is 0.0905.

Take AGGCGCAC: the “PBM E-score” value is 0.147.

As to AACGGCTC, the “PBM E-score” value is 0.0795. Consider CAGGAAGA, for which the “PBM E-score” value was 0.0315.
